# Measured values published in PubChem BioAssay.
# For part of these data: Potency and affinity values are given separately. Calls of active or inactive are those of the source.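 How the source made its calls, unless noted: active means primary screen hit whose fluorescence ratio, in both repeats, exceeds the weak agonist control mean by 3 SD; inactive means the rest.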
# Tests used:
# [1] = system: TRPC4 beta (transient receptor potential cation channel C4), mouse; experiment: activators of mouse TRPC4 channel, confirmation, cell-based, Fluo4 calcium, HEK293 TRPC4beta/mu-opioid, duplicates, 10 µM (AID 2426;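 active means fluorescence ratio normalized to control raised more than 50% in primary screen plus both repeat runs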;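 on activation: percent rise of integrated ratio over buffer wells lacking compound which define 0%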); settings: Fluo4 calcium fluorescence, at 10 µM; stronger effect = higher value
# [2] = system: transient receptor potential cation channel C4 beta (TRPC4), mouse; experiment: activators of mouse TRPC4 channel, confirmation, cell-based, second round, Fluo4, HEK293 TRPC4beta/mu-opioid, 1 µM (AID 2461;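 active means primary screen active and over 50% activation in each of two duplicate runs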;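 on activation: 0% = wells without test compound as baseline of integrated fluorescence ratio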); settings: Fluo4 calcium fluorescence, at 1 µM; stronger effect = higher value
# [3] = system: TRPC4 (transient receptor potential cation channel C4 beta), mouse; experiment: positive allosteric modulators of mouse TRPC4, confirmation, cell-based, second round, Fluo-4, HEK293 TRPC4beta/mu-opioid, 1 µM (AID 2554); settings: DAMGO EC20, Fluo-4 calcium flux, at 1 µM; stronger effect = higher value
# [4] = system: TRPC4 beta (transient receptor potential cation channel C4), mouse; experiment: positive allosteric modulators of mouse TRPC4, confirmation, cell-based, Fluo-4, HEK293 TRPC4beta/mu-opioid (AID 2555;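 active means primary screen hit whose calcium fluorescence ratio, in both repeats, exceeds the weak agonist control mean by 3 SD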); settings: DAMGO EC20, Fluo-4 calcium flux, at 10 µM; stronger effect = higher value
# [5] = biological target: Short transient receptor potential channel 4 (Mus musculus) (UniProt Q9QUQ5); experiment: inhibitors of mouse TRPC4 channel, confirmation, cell-based, Fluo4, HEK293 TRPC4beta/mu-opioid (AID 2636;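 active means calcium signal cut by more than 3 SD below the full-agonist control yet still positive, in both repeats and the earlier primary screen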); settings: DAMGO, Fluo4 calcium flux, at 10 µM; stronger effect = higher value
# Short transient receptor potential channel 4 (Mus musculus), sequence (Q9QUQ5 whole entry, looked up): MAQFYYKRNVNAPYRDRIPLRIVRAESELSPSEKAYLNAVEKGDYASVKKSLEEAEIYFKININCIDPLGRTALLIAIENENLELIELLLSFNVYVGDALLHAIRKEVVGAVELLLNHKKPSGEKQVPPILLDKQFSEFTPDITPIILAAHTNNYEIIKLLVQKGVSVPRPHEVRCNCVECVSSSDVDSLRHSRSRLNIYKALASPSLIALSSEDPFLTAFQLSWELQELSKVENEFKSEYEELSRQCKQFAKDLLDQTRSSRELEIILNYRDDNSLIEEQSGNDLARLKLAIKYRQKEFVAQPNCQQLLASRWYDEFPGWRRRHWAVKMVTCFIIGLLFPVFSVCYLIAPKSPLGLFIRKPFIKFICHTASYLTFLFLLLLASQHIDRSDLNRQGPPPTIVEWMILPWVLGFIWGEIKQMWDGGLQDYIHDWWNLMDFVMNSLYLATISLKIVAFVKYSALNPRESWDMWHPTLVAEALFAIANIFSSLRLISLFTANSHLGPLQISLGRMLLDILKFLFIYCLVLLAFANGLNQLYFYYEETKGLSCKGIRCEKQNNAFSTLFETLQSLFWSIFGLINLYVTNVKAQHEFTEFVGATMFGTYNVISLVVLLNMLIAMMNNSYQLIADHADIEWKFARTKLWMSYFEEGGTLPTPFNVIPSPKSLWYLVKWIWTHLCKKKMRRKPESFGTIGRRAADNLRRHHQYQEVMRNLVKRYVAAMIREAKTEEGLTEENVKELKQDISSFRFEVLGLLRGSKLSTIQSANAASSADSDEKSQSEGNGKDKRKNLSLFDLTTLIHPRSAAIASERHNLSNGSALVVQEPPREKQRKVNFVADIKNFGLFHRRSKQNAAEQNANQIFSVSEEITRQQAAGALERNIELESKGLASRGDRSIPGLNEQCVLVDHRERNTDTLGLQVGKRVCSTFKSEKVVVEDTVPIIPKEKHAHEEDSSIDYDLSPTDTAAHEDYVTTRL
# [6] = biological target: Short transient receptor potential channel 4 (Mus musculus) (UniProt Q9QUQ5); experiment: inhibitors of mouse TRPC4 channel, confirmation, cell-based, second round, Fluo4, HEK293 TRPC4beta/mu-opioid, 1 µM (AID 2637;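 active means calcium signal ratio cut to more than 3 SD under the fully stimulated control mean yet still positive, in both repeats and the primary screen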); settings: Fluo4 calcium flux, DAMGO, at 1 µM; stronger effect = higher value
# [7] = biological target: Short transient receptor potential channel 4 (Mus musculus) (UniProt Q9QUQ5); experiment: mouse TRPC4 channel activators, dose response, cell-based, HEK293 TRPC4/mu-opioid, Fluo-4 calcium (AID 434937;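 active means primary screen activator hit with a dose response curve and TRPC4 channel activation at any tested dose; inactive means no activation, no dose response, or not a primary hit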)
# [8] = biological target: Short transient receptor potential channel 4 (Mus musculus) (UniProt Q9QUQ5); experiment: mouse TRPC4 channel inhibitors, dose response, cell-based, HEK293 TRPC4/mu-opioid, Fluo-4 calcium (AID 434942;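 active means primary screen inhibitor hit that blocks the TRPC4 channel at some tested dose, yielding a dose curve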)
# [9] = biological target: Short transient receptor potential channel 6 (Mus musculus) (UniProt Q61143); experiment: inhibition of mouse TRPC6 channel, confirmation, selectivity assay for TRPC4 inhibitor project, cell-based, HEK293, membrane potential dye, duplicate (AID 434948;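 active means active in primary screen and both duplicates, each dropping signal beyond three positive-control SD with fluorescence still positive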); settings: HEK293 TRPC6, membrane potential dye fluorescence, at 10 µM, stimulated with maximal-effect acetylcholine; stronger effect = higher value
# Short transient receptor potential channel 6 (Mus musculus), sequence (Q61143 whole entry, looked up): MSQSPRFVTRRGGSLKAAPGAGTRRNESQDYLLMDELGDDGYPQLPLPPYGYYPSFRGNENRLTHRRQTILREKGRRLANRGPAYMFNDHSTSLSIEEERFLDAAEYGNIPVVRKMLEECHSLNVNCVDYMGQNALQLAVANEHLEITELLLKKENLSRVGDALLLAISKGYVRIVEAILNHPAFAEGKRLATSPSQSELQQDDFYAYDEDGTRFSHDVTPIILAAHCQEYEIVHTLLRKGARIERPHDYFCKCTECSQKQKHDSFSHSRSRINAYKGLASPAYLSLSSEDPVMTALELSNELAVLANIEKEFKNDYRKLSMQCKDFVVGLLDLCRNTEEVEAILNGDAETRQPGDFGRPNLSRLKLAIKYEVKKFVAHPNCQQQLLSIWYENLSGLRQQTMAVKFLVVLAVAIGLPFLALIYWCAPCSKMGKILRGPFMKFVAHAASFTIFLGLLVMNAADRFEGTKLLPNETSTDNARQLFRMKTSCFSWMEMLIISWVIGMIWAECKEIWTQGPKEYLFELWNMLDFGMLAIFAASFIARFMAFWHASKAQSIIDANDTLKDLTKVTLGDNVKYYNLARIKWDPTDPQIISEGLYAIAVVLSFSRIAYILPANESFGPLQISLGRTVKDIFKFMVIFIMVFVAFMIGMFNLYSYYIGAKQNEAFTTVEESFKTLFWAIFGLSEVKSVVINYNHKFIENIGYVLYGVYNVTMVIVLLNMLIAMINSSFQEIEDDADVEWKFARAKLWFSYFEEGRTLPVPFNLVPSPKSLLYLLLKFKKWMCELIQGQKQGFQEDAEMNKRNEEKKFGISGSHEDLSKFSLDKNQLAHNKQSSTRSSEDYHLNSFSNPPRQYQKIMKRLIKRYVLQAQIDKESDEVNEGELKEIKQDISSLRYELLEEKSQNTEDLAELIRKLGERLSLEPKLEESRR
# [10] = biological target: Short transient receptor potential channel 6 (Mus musculus) (UniProt Q61143); experiment: activation of mouse TRPC6 channel, confirmation, selectivity assay for TRPC4 activator project, cell-based, HEK293, membrane potential dye, duplicate (AID 434950;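 active means membrane potential signal rise above negative control mean plus 3 SD in both duplicates, also active in the earlier TRPC4 screen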;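 on activation: 0% = buffer only wells and 100% = acetylcholine maximal-effect wells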); settings: HEK293 TRPC6, membrane potential fluorescence, at 10 µM; stronger effect = higher value
# [11] = biological target: Short transient receptor potential channel 6 (Mus musculus) (UniProt Q61143); experiment: TRPC6 potentiation by TRPC4 potentiator hits, confirmation, selectivity assay for TRPC4 potentiator project, HEK293 cells, membrane potential dye, duplicate (AID 434952;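 active means compound raising the membrane signal above positive-control mean plus 3 SD in both repeats, and a primary screen hit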); settings: HEK293 TRPC6, membrane potential dye fluorescence, at 10 µM, maximal acetylcholine added after compound; stronger effect = higher value
# [12] = biological target: Short transient receptor potential channel 4 (Mus musculus) (UniProt Q9QUQ5); experiment: calcium flux activators in TRPC4/5HT1a cells, counter-screen for TRPC4 activator project, cell-based, second counter screen, HEK293 TRPC4/5HT1a, Fluo-4 (AID 434977;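 active means calcium signal rise above buffer-control mean plus 5 SD in both duplicates, and also a hit in the primary screen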;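 on activation: plate controls were assay buffer for no effect and maximal serotonin response for full effect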); settings: Fluo-4 calcium flux, at 10 µM; stronger effect = higher value
# [13] = calcium flux inhibitors in TRPC4/5HT1a cells, confirmation, counter-screen for TRPC4 inhibitor project, cell-based, second counter screen, HEK293 TRPC4/5HT1a, Fluo-4 (AID 434978;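 active means primary screen active whose calcium signal fell more than 3 SD beyond the full-serotonin control mean in both duplicate plates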;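 further: serotonin given first at submaximal then at maximal dose after compound preincubation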); settings: Fluo-4 calcium flux, at 10 µM, serotonin added to trigger calcium flux; stronger effect = higher value
# [14] = system: TRPC4 (mouse), co-expressed with 5HT1a in HEK293; experiment: calcium flux potentiators in TRPC4/5HT1a cells, confirmation, counter-screen for TRPC4 potentiator project, cell-based, second counter screen, HEK293 TRPC4/5HT1a, Fluo-4 (AID 434979;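 active means signal rise over 3 SD above mean of control wells given weak agonist, in both repeats and first screen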); settings: Fluo-4 calcium flux, at 10 µM, serotonin added at its EC20 dose; stronger effect = higher value
# [15] = calcium flux activation in mu-opioid HEK293 cells, confirmation, counter-screen for TRPC4 activator project, cell-based, HEK293 mu-opioid receptor line (AID 449723;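 active means hit in primary screen, with calcium signal over 5 SD above buffer well mean in both duplicates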;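 further: counter screen cells carry the mu-opioid receptor alone and lack TRPC4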); settings: Fluo-4 calcium fluorescence, at 10 µM; stronger effect = higher value
# [16] = calcium flux enhancement in mu-opioid HEK293 cells, confirmation, counter-screen for TRPC4 allosteric potentiator project, cell-based, HEK293 mu-opioid receptor line (AID 449724;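 active means calcium signal rise more than 3 SD above the low-dose agonist control mean, in both duplicate plates and the primary screen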); settings: Fluo-4 calcium flux, at 10 µM, compound added before EC20 DAMGO stimulus; stronger effect = higher value
# [17] = biological target: Short transient receptor potential channel 4 (Mus musculus) (UniProt Q9QUQ5); experiment: TRPC4 positive allosteric modulators, dose response, cell-based, HEK293 TRPC4/mu-opioid, Fluo-4 calcium, EC20 DAMGO (AID 434941;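 active means earlier screen potentiator hit that boosts the TRPC4 ion channel at some dose, with a dose response; inactive means no potentiation, no dose response, or not a prior hit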;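 further: calcium entry triggered by an EC20 dose of DAMGO at the co-expressed mu-opioid receptor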)
compound,measurement,setting,value
O=[N+]([O-])c1ccc(/C=N/Nc2nc(N3CCCCC3)nc(N3CCCCC3)n2)o1,outcome,[1],inactive
same,outcome,[2],inactive
same,outcome,[3],inactive
same,potentiation,[4],21% (active)
same,outcome,[5],inactive
same,outcome,[6],inactive
same,outcome,[7],inactive
same,outcome,[8],inactive
same,outcome,[9],inactive
same,outcome,[10],inactive
same,outcome,[11],inactive
same,outcome,[12],inactive
same,outcome,[13],inactive
same,potentiation,[14],59.2% (active)
same,outcome,[15],inactive
same,outcome,[16],inactive
O=C(NCc1ccccc1)C1=C[C@H](c2ccc(C(F)(F)F)cc2)C[C@H](OCc2ccc(CO)cc2)O1,outcome,[1],inactive
same,outcome,[2],inactive
same,outcome,[3],inactive
same,potentiation,[4],51% (active)
same,outcome,[5],inactive
same,outcome,[6],inactive
same,outcome,[7],inactive
same,outcome,[8],inactive
same,outcome,[9],inactive
same,outcome,[10],inactive
same,outcome,[11],inactive
same,outcome,[12],inactive
same,outcome,[13],inactive
same,potentiation,[14],111% (active)
same,outcome,[15],inactive
same,outcome,[16],inactive
O=C(CC1C(=O)NCCN1Cc1cccc(Oc2ccccc2)c1)NCCc1ccccn1 (stereo not given),activation,[1],99% (active)
same,outcome,[2],inactive
same,outcome,[3],inactive
same,outcome,[4],inactive
same,outcome,[5],inactive
same,outcome,[6],inactive
same,outcome,[17],inactive
same,outcome,[8],inactive
same,outcome,[9],inactive
same,outcome,[10],inactive
same,outcome,[11],inactive
same,activation,[12],42.3% (active)
same,outcome,[13],inactive
same,outcome,[14],inactive
same,outcome,[15],inactive
same,outcome,[16],inactive
CC(C)c1c(O)nc(SCCN(C)C)[nH]c1=O,outcome,[1],inactive
same,outcome,[2],inactive
same,potentiation,[3],13% (active)
same,potentiation,[4],27% (active)
same,outcome,[5],inactive
same,outcome,[6],inactive
same,outcome,[7],inactive
same,outcome,[8],inactive
same,outcome,[9],inactive
same,outcome,[10],inactive
same,outcome,[11],inactive
same,outcome,[12],inactive
same,outcome,[13],inactive
same,potentiation,[14],57.7% (active)
same,outcome,[15],inactive
same,outcome,[16],inactive
O=C(Nc1ccncc1)c1ccc(Cl)c(S(=O)(=O)N2CCc3ccccc32)c1,activation,[1],108% (active)
same,outcome,[2],inactive
same,outcome,[3],inactive
same,outcome,[4],inactive
same,outcome,[5],inactive
same,outcome,[6],inactive
same,outcome,[17],inactive
same,outcome,[8],inactive
same,outcome,[9],inactive
same,outcome,[10],inactive
same,outcome,[11],inactive
same,activation,[12],17.7% (active)
same,outcome,[13],inactive
same,outcome,[14],inactive
same,outcome,[15],inactive
same,outcome,[16],inactive
CN(C)CCNC(=O)c1scc2c1CCCC2,outcome,[1],inactive
same,outcome,[2],inactive
same,outcome,[3],inactive
same,outcome,[4],inactive
same,outcome,[5],inactive
same,outcome,[6],inactive
same,outcome,[17],inactive
same,outcome,[8],inactive
same,outcome,[9],inactive
same,activation,[10],41.5% (active)
same,outcome,[11],inactive
same,activation,[12],19.6% (active)
same,outcome,[13],inactive
same,outcome,[14],inactive
same,outcome,[15],inactive
same,outcome,[16],inactive
Cc1cc(OCC(=O)NC2CCCCC2)ccc1Cl,outcome,[1],inactive
same,outcome,[2],inactive
same,outcome,[3],inactive
same,outcome,[4],inactive
same,outcome,[5],inactive
same,outcome,[6],inactive
same,outcome,[7],inactive
same,outcome,[8],inactive
same,outcome,[9],inactive
same,outcome,[10],inactive
same,outcome,[11],inactive
same,outcome,[12],inactive
same,outcome,[13],inactive
same,potentiation,[14],97.2% (active)
same,outcome,[15],inactive
same,outcome,[16],inactive
Cc1cc2oc(C(=O)N(Cc3ccccc3)C3CCS(=O)(=O)C3)cc(=O)c2cc1Cl (stereo not given),outcome,[1],inactive
same,outcome,[2],inactive
same,outcome,[3],inactive
same,potentiation,[4],47% (active)
same,outcome,[5],inactive
same,outcome,[6],inactive
same,outcome,[7],inactive
same,outcome,[8],inactive
same,outcome,[9],inactive
same,outcome,[10],inactive
same,outcome,[11],inactive
same,outcome,[12],inactive
same,outcome,[13],inactive
same,potentiation,[14],68.1% (active)
same,outcome,[15],inactive
same,outcome,[16],inactive
Cc1ccc(S(=O)(=O)N2CCC(N3CCN(C)CC3)CC2)cc1Cl,outcome,[1],inactive
same,outcome,[2],inactive
same,potentiation,[3],12% (active)
same,potentiation,[4],20% (active)
same,outcome,[5],inactive
same,outcome,[6],inactive
same,outcome,[7],inactive
same,outcome,[8],inactive
same,outcome,[9],inactive
same,outcome,[10],inactive
same,outcome,[11],inactive
same,outcome,[12],inactive
same,outcome,[13],inactive
same,potentiation,[14],34.5% (active)
same,outcome,[15],inactive
same,outcome,[16],inactive
Cc1ccc(C(C)C)cc1OCCCCN1CCCC1,outcome,[1],inactive
same,outcome,[2],inactive
same,potentiation,[3],15% (active)
same,potentiation,[4],12% (active)
same,outcome,[5],inactive
same,outcome,[6],inactive
same,outcome,[7],inactive
same,outcome,[8],inactive
same,outcome,[9],inactive
same,outcome,[10],inactive
same,outcome,[11],inactive
same,outcome,[12],inactive
same,outcome,[13],inactive
same,potentiation,[14],6.54% (active)
same,outcome,[15],inactive
same,outcome,[16],inactive
CCn1c(CN2CCN(Cc3ccc(C)cc3)C(CCO)C2)nc2ccccc21 (stereo not given),activation,[1],129% (active)
same,activation,[2],73% (active)
same,outcome,[3],inactive
same,outcome,[4],inactive
same,outcome,[5],inactive
same,outcome,[6],inactive
same,outcome,[17],inactive
same,outcome,[8],inactive
same,outcome,[9],inactive
same,activation,[10],61.5% (active)
same,outcome,[11],inactive
same,activation,[12],32.4% (active)
same,outcome,[13],inactive
same,outcome,[14],inactive
same,outcome,[15],inactive
same,outcome,[16],inactive
O=C(Nc1ccccc1)C1=C[C@H](C2CCCCC2)C[C@H](OCc2ccc(CO)cc2)O1,outcome,[1],inactive
same,outcome,[2],inactive
same,outcome,[3],inactive
same,potentiation,[4],85% (active)
same,outcome,[5],inactive
same,outcome,[6],inactive
same,outcome,[7],inactive
same,outcome,[8],inactive
same,outcome,[9],inactive
same,outcome,[10],inactive
same,outcome,[11],inactive
same,outcome,[12],inactive
same,outcome,[13],inactive
same,potentiation,[14],124% (active)
same,outcome,[15],inactive
same,outcome,[16],inactive
COc1ccc2nc(SCCN(C)C)[nH]c2c1,activation,[1],108% (active)
same,activation,[2],87% (active)
same,outcome,[3],inactive
same,outcome,[4],inactive
same,outcome,[5],inactive
same,outcome,[6],inactive
same,outcome,[17],inactive
same,outcome,[8],inactive
same,outcome,[9],inactive
same,outcome,[10],inactive
same,outcome,[11],inactive
same,activation,[12],35.7% (active)
same,outcome,[13],inactive
same,outcome,[14],inactive
same,outcome,[15],inactive
same,outcome,[16],inactive
CN(C)CCCN(C(=O)c1ccc(S(=O)(=O)N2CCc3ccccc32)cc1)c1nc2ccc(F)cc2s1,activation,[1],79% (active)
same,outcome,[2],inactive
same,outcome,[3],inactive
same,outcome,[4],inactive
same,outcome,[5],inactive
same,outcome,[6],inactive
same,outcome,[17],inactive
same,outcome,[8],inactive
same,outcome,[9],inactive
same,outcome,[10],inactive
same,outcome,[11],inactive
same,outcome,[12],inactive
same,outcome,[13],inactive
same,outcome,[14],inactive
same,outcome,[15],inactive
same,outcome,[16],inactive
N#CC1=C(N)C(C#N)(C#N)C(c2cccnc2)C2CC(c3ccccc3)CC=C12 (stereo not given),outcome,[1],inactive
same,outcome,[2],inactive
same,outcome,[3],inactive
same,potentiation,[4],77% (active)
same,outcome,[5],inactive
same,outcome,[6],inactive
same,outcome,[7],inactive
same,outcome,[8],inactive
same,outcome,[9],inactive
same,outcome,[10],inactive
same,outcome,[11],inactive
same,outcome,[12],inactive
same,outcome,[13],inactive
same,potentiation,[14],9.65% (active)
same,outcome,[15],inactive
same,outcome,[16],inactive
